# From PubChem BioAssay AID540277 (National Center for Advancing Translational Sciences (NCATS), 2011)
# The whole screen tested about 320,000 compounds, of which about 55 (0.02%) were called active. Roughly 3% stayed inconclusive and do not appear here. No stated cut-off is given here; in the data, active means potentiation above about 80%; inconclusive means between about 30% and that limit; inactive means weaker than that. The sample as a whole holds a higher share of actives than the screen did.
# Biological target: Transient receptor potential cation channel subfamily V member 1 (Homo sapiens) (UniProt Q8NER1)
# Test: HTS Assay for Compounds that Act as Potentiators of the Vanilloid Receptor 1; further: 0% is about no effect
# Settings: TRPV1-expressing cells, Fluo-8 calcium influx, capsaicin EC20 potentiation; at 8.33 µM; active compounds read high
# From the text: The transient receptor potential ion channel, family V, number 1, (TRPV1) is one of the most important molecular transducers of painful stimuli and a potential target for analgesic drug development. Although recent clinical trials with orthosteric antagonists have not produced a successful drug because of a hyperthermia side effect and their tendency to block thermal noxious pain, this ion channel is undeniably well placed in the pain pathway, and the idea of blocking pain signals before they enter the CNS is an excellent concept and of proven efficacy when TRPV1 agonists are used. We propose a new approach involving allosteric modulation to impose an activity-dependent constraint within the context of inflammation and tissue damage that would alter the responsiveness of the channel in a way that an orthosteric vanilloid antagonist cannot achieve. We believe that the allosteric modulator approach has not been explored for this target. The main goal of this proposal is to identify additional, new, potent allosteric modulators of TRPV1 that can be used to investigate TRPV1 function. Our recent report provides evidence of proof of concept, but the compounds are just at the edge of utility in terms of potency. […] The question of whether they can be used as analgesic agents is complex, but if suitable compounds are identified then testing for analgesic properties will be conducted. NIH Chemical Genomics Center [NCGC] NIH Molecular Libraries Probe Centers Network [MLPCN] MLPCN Grant: MH089480-1A1 Assay Submitter (PI): Michael Iadarola, National Institute of Dental and Cranofacial Research
# Upon TRPV1 activation in TRPV1 cells, the channel opens and extracellular cations flow through the channel into the cytosol. A calcium binding dye (Fluo-8) becomes fluorescent when bound to calcium. This dye is pre-loaded into cells and is used as a marker for calcium influx. The amount of accumulated calcium is precisely quantified using the FDSS kinetic reader and the calcium dye. For the HTS assay, freshly prepared cells are plated at a density of 2000/well in 3 ul medium in 1536-well plates and cultured overnight at 35.5C. Cells will be loaded with 1 ul of the homogeneous calcium dye (ABD Bioquest) at room temperature for 40 to 90 minutes. Plates will be loaded into the FDSS kinetic reader and a 1 sec / cycle for 10 second baseline signal will be measured. Compound library will then be added with a pintool at 23 nl and measured kinetically for 3 minutes. This portion of the read is considered the agonist portion of the screen. Following the 3 minutes of incubation, an on board pipettor will deliver 1 ul of capsaicin for a final concentration equal to the EC20. Signal will be measured kinetically for an additional 2 minutes. This portion of the read is considered the allosteric enhancer portion of the screen. The FDSS reader has a standard filter set capable of measuring calcium bound Fluo-8 (ex=480 and em=520 nm).
# Chain of Transient receptor potential cation channel subfamily V member 1 (Homo sapiens) (Q8NER1 whole entry, looked up): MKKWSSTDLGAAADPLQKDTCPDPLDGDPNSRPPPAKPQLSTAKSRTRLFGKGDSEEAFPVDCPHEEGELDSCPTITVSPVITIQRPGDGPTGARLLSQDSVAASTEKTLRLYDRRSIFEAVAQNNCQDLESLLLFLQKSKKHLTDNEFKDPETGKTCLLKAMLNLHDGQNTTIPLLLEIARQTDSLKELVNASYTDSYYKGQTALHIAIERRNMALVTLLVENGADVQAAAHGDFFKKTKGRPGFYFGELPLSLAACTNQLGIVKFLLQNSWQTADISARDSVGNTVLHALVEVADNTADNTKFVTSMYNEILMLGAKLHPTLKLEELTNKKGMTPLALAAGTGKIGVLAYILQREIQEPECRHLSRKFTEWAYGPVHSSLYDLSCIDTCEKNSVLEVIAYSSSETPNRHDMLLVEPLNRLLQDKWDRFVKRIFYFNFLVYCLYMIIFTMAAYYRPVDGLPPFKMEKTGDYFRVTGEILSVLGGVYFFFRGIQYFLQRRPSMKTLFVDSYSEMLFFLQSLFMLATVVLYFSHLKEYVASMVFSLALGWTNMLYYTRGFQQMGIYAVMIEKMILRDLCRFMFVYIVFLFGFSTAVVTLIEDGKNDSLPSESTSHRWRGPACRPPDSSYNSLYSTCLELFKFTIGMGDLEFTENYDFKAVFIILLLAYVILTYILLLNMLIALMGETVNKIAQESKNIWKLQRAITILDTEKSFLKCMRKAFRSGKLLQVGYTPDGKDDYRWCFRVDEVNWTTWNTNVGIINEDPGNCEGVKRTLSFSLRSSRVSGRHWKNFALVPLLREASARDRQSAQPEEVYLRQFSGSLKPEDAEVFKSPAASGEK
row,SMILES,potentiation
1,CCOc1ncccc1C(=O)OCC(=O)c1c[nH]c2ccccc12,3.1% (inactive)
2,COc1ccccc1/C=C/C(=O)OCC(=O)NC1CCCCCC1,-11.2% (inactive)
3,O=S(=O)(Nc1cc(Cl)ccc1N1CCOCC1)c1ccccc1Cl,28.9% (inactive)
4,CC(C)n1ncc2c(C(=O)NCc3ccccc3CN(C)C)cc(C3CC3)nc21,3.73% (inactive)
5,CCOC(=O)C1=C(COC(=O)[C@H](C)NS(=O)(=O)c2ccccc2F)NC(=O)NC1C (stereo partly specified),-3.56% (inactive)
6,O=C(OCC(=O)N1CCc2ccccc21)C1CCCN1S(=O)(=O)c1ccc(Cl)cc1 (stereo unspecified),-3.33% (inactive)
7,Nc1cc(N)nc(SCC(=O)Nc2cccc(S(=O)(=O)N3CCCCC3)c2)n1,0.644% (inactive)
8,CSCCC(NC(=O)c1ccccc1)C(=O)N1CCN(Cc2ccc(Cl)cc2)CC1 (stereo unspecified),10.6% (inactive)
9,O=S(=O)(c1ccc(SCc2ccccc2)nc1)N1CCCCCC1,-6.24% (inactive)
10,CCCc1ccc(C(=O)COC(=O)CN2C(=O)NC3(CCCCC3C)C2=O)cc1 (stereo unspecified),-5.74% (inactive)
11,CC(C)C(C)NC(=O)COc1ncnc2ccccc12 (stereo unspecified),5.13% (inactive)
12,Cc1ccn2c(=O)nc(SCC(=O)NCc3ccc4c(c3)OCO4)nc2c1,-6.94% (inactive)
13,CCCCn1c(SCC(=O)N2CCCC2=O)nc2cc(S(N)(=O)=O)ccc21,-9.34% (inactive)
14,O=C(NNC(=O)c1cc(S(=O)(=O)N2CCCCC2)ccc1Cl)c1ccccc1O,-1.67% (inactive)
15,COc1ccc(C(C[N+](=O)[O-])n2nc(C)cc2C)cc1 (stereo unspecified),0.93% (inactive)
16,CC(=O)N(CC1CCCO1)C1(C(=O)NC2CCCC2)CCCCC1 (stereo unspecified),-6.84% (inactive)
17,CC(Sc1nnc(C2CC2)n1C1CC1)C(=O)Nc1ccc(C(N)=O)cc1 (stereo unspecified),-2.73% (inactive)
18,O=C(OCC(=O)N1CCOCC1)c1ccc2ccccc2c1,17.8% (inactive)
19,O=C(Nc1ccccc1F)c1ccc(S(=O)(=O)N2CCCCCC2)cc1,-21.7% (inactive)
20,Cc1nc2ccc(NC(=O)C3CCCCC3)cc2s1,-2.49% (inactive)
21,CCN(CC(=O)Nc1c(F)cccc1F)C(=O)c1cnc(C)cn1,-6.22% (inactive)
22,CC1CN(/C=C/C(=O)C(F)(F)F)CC(C)O1 (stereo unspecified),11.7% (inactive)
23,COc1ccc(C(=O)N2CCN(c3ccc(C(C)=O)cc3F)CC2)cc1S(=O)(=O)NC1CC1,-8.79% (inactive)

row,SMILES,potentiation
1,NC(=O)C1CCN(C(=O)c2ccc(F)c(S(=O)(=O)N3CCOCC3)c2)CC1,-7.69% (inactive)
2,COc1ccc(S(=O)(=O)N2CCOCC2)cc1NC(=O)Cc1coc2cc(C)ccc12,4.1% (inactive)
3,CC1CCN(C(=O)COC(=O)c2cc(=O)[nH]c3ccccc23)CC1,-1.92% (inactive)
4,O=C(c1ccc(=O)[nH]c1)N(Cc1ccco1)C1(C(=O)NC2CCCCC2)CCCCC1,6.34% (inactive)
5,Cc1ccc(NC(=S)N(CCN2CCCCC2)Cc2ccco2)cc1C,2.55% (inactive)
6,CCOCc1c(C(=O)N2CCN(Cc3ccc(Br)s3)CC2)oc2ccccc12,-19.8% (inactive)
7,CC(C)Nc1ncnc2c1nnn2Cc1ccccc1,-2.19% (inactive)
8,COc1ccc(S(=O)(=O)N2CCOCC2)cc1NC(=O)c1ccc(OCC(C)C)c(OC)c1,-5.7% (inactive)
9,CCOc1ncccc1C(=O)OCC(=O)Nc1cccc(S(=O)(=O)N2CCCCCC2)c1,-26.2% (inactive)
10,CN(C)S(=O)(=O)c1ccc(C(=O)NCC2(N3CCOCC3)CCCCC2)cc1,-44.6% (inactive)
11,CCCCn1nc(C(=O)Nc2cccc(C(=O)NC3CC3)c2)c2ccccc2c1=O,-5.5% (inactive)
12,Oc1ccc(Cl)cc1C1C=C(c2ccc3c(c2)OCO3)NC(c2c(F)cccc2Cl)N1 (stereo unspecified),25.7% (inactive)
13,O=C(OCC(=O)N1CCc2ccccc21)c1ccc([N+](=O)[O-])cc1,-20.6% (inactive)
14,COC(=O)c1sc2[nH]c(=S)n(N)c(=O)c2c1C,-11.7% (inactive)
15,Cc1c(C(=O)NNC(=O)c2ccncc2)oc2ccccc12,-17.2% (inactive)
16,COc1ccccc1S(=O)(=O)NCc1ccc(C(=O)N(C)Cc2ccc(F)cc2)cc1,-20.6% (inactive)
17,COc1ccc(S(=O)(=O)N2CCOCC2)cc1NC(=O)CC1CC2CCC1C2 (stereo unspecified),2% (inactive)
18,Cn1c(SCC(=O)Nc2ccc(N3CCOCC3)cc2)nnc1C(F)(F)F,1.26% (inactive)
19,Cc1cccc(Nc2nnc(SCC(=O)c3c(N)n(C4CC4)c(=O)[nH]c3=O)s2)c1C,22.3% (inactive)
20,COc1ccc(-c2cc3ncccc3cn2)cc1,-0.0866% (inactive)
21,CC1CCc2sc(C(=O)NCC(c3ccco3)N3CCCCC3)cc2C1 (stereo unspecified),-4.62% (inactive)
22,Cc1ccc(C(=O)CN2C(=O)NC3(CCOc4ccccc43)C2=O)s1 (stereo unspecified),-10.3% (inactive)
23,CN(C)C(CNC(=O)c1ccc(OCc2cn3ccccc3n2)cc1)c1ccco1 (stereo unspecified),-3.83% (inactive)

row,SMILES,potentiation
1,O=C(Nc1cccc2cccnc12)C(F)(F)F,13.4% (inactive)
2,O=C(CSc1nnc(Nc2ccccc2F)s1)NC1CCCC1,-7.27% (inactive)
3,Cc1cc(C)cc(-c2nnc(SCC(=O)NC3CC3)o2)c1,-9.15% (inactive)
4,COc1ccccc1-n1nnnc1SCC(=O)NC(=O)Cc1ccccc1,2.96% (inactive)
5,O=S(=O)(c1cccs1)N1CCN(CCOc2ccccc2)CC1,-11.9% (inactive)
6,CN(C)CCN=c1cc(-c2ccccc2)oc2ccc(Cl)cc12,-6.88% (inactive)
7,Oc1ccc(Cl)cc1C1C=C(c2ccc3c(c2)OCO3)NC(c2ccc(F)c(Br)c2)N1 (stereo unspecified),3.03% (inactive)
8,CC(=O)c1sc(NC(=O)CCN2C(=O)C3CC=CCC3C2=O)nc1-c1ccccc1 (stereo unspecified),-6.85% (inactive)
9,CN(C(=O)CSc1nnc(-c2ccc(C(C)(C)C)cc2)n1C)C1CCS(=O)(=O)C1 (stereo unspecified),-2.39% (inactive)
10,CCCCN1C(=O)C(=O)N(CC(=O)Nc2cccc(C(C)=O)c2)C1=O,6.11% (inactive)
11,CCN(CC)c1ccc(NC(=O)CN2C(=O)NC3(CCc4ccccc43)C2=O)cc1 (stereo unspecified),-5.69% (inactive)
12,COc1ccccc1C(=O)Nc1ccc(OCC(=O)N2CCCCC2)cc1,-9.6% (inactive)
13,Cc1ccc(NC(=S)N(Cc2ccco2)C(C)c2cccs2)cc1 (stereo unspecified),141% (active)
14,Cc1cc(NC(=O)COc2ccccc2C#N)no1,13.6% (inactive)
15,Cc1ccc(NC(=O)C(c2ccccc2)N2CCN(C(=O)c3ccco3)CC2)cc1 (stereo unspecified),4.79% (inactive)
16,COc1ccc2c(C)cc(SCC(=O)NCC3CCCO3)nc2c1 (stereo unspecified),-8.57% (inactive)
17,COc1ccc(C)cc1NC(=O)CN1c2cccc3cccc(c23)S1(=O)=O,-17.5% (inactive)
18,O=C(NCc1ccccc1CN1CCCC1)C1CCN(S(=O)(=O)c2ccc(Cl)cc2)CC1,1.5% (inactive)
19,O=S(=O)(Nc1cccc2cccnc12)c1cccc2cccnc12,16.1% (inactive)
20,Cc1ccc(/C=C/C(=O)OCC(=O)Nc2cccnc2Cl)cc1,-11.8% (inactive)
21,O=C(COC(=O)c1ccccc1Cl)NC1CCCCCCC1,-4.06% (inactive)
22,COc1ccccc1C(=O)NCCC(=O)NC1=NCCS1,16.5% (inactive)
23,Cc1ccc2ccc3c(c2n1)NS(=O)(=O)c1ccccc1-3,18.5% (inactive)

row,SMILES,potentiation
1,Cc1cc(C(=O)COc2ccc(Br)cc2F)c(C)n1C1CC1,-6.81% (inactive)
2,COc1cc(OC)c(C(=S)N2CCCC2)cc1OC,-20.3% (inactive)
3,COc1cccc(-n2c(SCC(=O)NC3CCS(=O)(=O)C3)nc3ccccc3c2=O)c1 (stereo unspecified),7.53% (inactive)
4,COc1ccccc1C(=O)NCC(=O)OCC(=O)Nc1nnc(-c2ccccc2)o1,8.76% (inactive)
5,CC(C)Cc1nnc(NC(=O)CCNC(=O)c2ccccc2Cl)s1,6.33% (inactive)
6,O=c1ccc2c(-c3ccccc3S(=O)(=O)O)c3ccc(O)c(O)c3oc-2c1O,12.9% (inactive)
7,Cc1cc(C(=O)COc2ccccc2Cl)c(C)n1C1CC1,-5.33% (inactive)
8,Cc1cc(C(=O)Nc2nnc(C3CC3)s2)c(C)s1,9.37% (inactive)
9,O=C(Nc1ccccn1)C1CCN(S(=O)(=O)c2ccccc2)CC1,-3.8% (inactive)
10,Cc1ccc(-n2nc(C)c(C(=O)O)c2-n2cccc2)cc1,21.9% (inactive)
11,COc1ccc(CCNC(=O)COc2ccc3c(c2)OCO3)cc1,18.8% (inactive)
12,O=C(CSc1ccccc1)Nc1cccc(S(=O)(=O)N2CCCCC2)c1,-6.03% (inactive)
13,O=C(COC(=O)CNC(=O)C1CCCCC1)Nc1cccc(F)c1,-7.91% (inactive)
14,c1ccc2cc(CCCc3cc4ccccc4cn3)ncc2c1,-8.54% (inactive)
15,Cn1c(N)c(C(=O)COC(=O)/C=C/c2cccc(C(F)(F)F)c2)c(=O)n(C)c1=O,-32.4% (inactive)
16,COc1ccc(CN2CCN(C(=O)c3cc(C4CC4)nn3-c3ccccc3)CC2)cc1F,1.31% (inactive)
17,CCOC(=O)c1sc(=NC(=O)/C=C/c2cccs2)n(C)c1C,-3.16% (inactive)
18,CN(CC(=O)NC1CCN(Cc2ccccc2)CC1)S(=O)(=O)c1ccc(Cl)s1,6.87% (inactive)
19,CCN(c1ccccc1)S(=O)(=O)c1cccc(C(=O)NCc2ccccc2CN2CCOCC2)c1,-5.32% (inactive)
20,Cc1cc(C)cc(OCC(=O)OCC(=O)NC2CCCC2)c1,19.9% (inactive)
21,CN(Cc1cccs1)C(=O)CN1C(=O)c2ccccc2S1(=O)=O,-1.15% (inactive)
22,CCCn1c(N)c(N(CCOC)C(=O)C2CCCC2)c(=O)[nH]c1=O,1.87% (inactive)
